Source: PubChem
Shown are actives, neighbours in structure and some others; about 2.9% of the full set was active somewhere.
LMP1 NFkB inh = EBV LMP1-driven NF-kappaB luciferase reporter inhibitors, primary screen, cell-based, luminescence, single point; LMP1-induced NF-kappaB luciferase reporter cells; hit rate 0.69% among 350,000; inhibition, % at 12.5 µM; in the data active = inhibition above about 41%;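 also: 0% = neutral control wells and 100% = reference inhibitor control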
Shn3 3UTR inh = reduction of Shn3 3'UTR firefly luciferase signal, primary screen, Schnurri-3 inhibitor project, cell-based, Clone20 osteoblasts, set 2 | inhibition, % at 12.5 µM | Clone20 osteoblast Shn3 3'UTR firefly luciferase, 24 h | AID 588674, 2011 | hit rate 0.52% among 360,000;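 active = mean inhibition of at least 75% with every replicate also reaching 75%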;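 also: 0% = median of neutral control wells and 100% = pilot-screen positive control compound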
Peg3 prom inh = Peg3 promoter-driven luciferase inhibitors, primary screen, cell-based, HeLa, luciferase luminescence; HeLa PEG-Prom luciferase reporter, overnight; inhibition, % at 20 µM; hit rate 1.7% among 360,000; AID 588405, 2011;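 active = inhibition of at least 50% at 20 µM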
CF NFkB inh = inhibitors of PAF-induced NF-kB signaling, primary screen, cell-based, GFP fluorescence, uHTS; KKLEB NF-kB-GFP reporter, GFP fluorescence overnight; hit rate 0.86% among 360,000; inhibition, % at 5 µM;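 active = at least 50% inhibition at 5 µM, scaled per plate between neutral and stimulator controls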;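 also: PAF is a Pseudomonas aeruginosa culture filtrate used as stimulus; plate controls were PAF-stimulated DMSO wells for no effect and unstimulated DMSO wells for full effect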
KKLEB tox = cytotoxicity in KKLEB CF airway cells, primary screen, cytotoxicity control for CF NF-kB inhibitor project, cell-based, uHTS, fluorescence assay plates; KKLEB CF airway cells viability, ATPlite luminescence, overnight; hits give low values; cells stimulated with P. aeruginosa culture filtrate; activity change (cytotoxicity), % at 5 µM; hit rate 0.36% among 360,000; AID 602141, 2011;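 active = corrected activity change at or below -50% at 5 µM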
MITF TRPM1 inh = inhibitors of MITF-dependent TRPM1 promoter reporter, primary screen, cell-based, SK-MEL-5, single point, luciferase; SK-MEL-5 TRPM1 promoter luciferase, 24 h; inhibition, % at 12.5 µM; hit rate 0.83% among 330,000; AID 488899, 2010;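 active = mean inhibition across replicates of 60% or more, whatever share of single replicates reaches that level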
An asterisk follows results filed as active.

How did CC(=O)OCC(=O)C1(O)CCC2C3CCC4=CC(=O)C=CC4(C)C3C(O)CC21C (centres undefined) do in these assays?
LMP1 NFkB inh: 18; Shn3 3UTR inh: -73; Peg3 prom inh: -7; CF NFkB inh: 75*; KKLEB tox: 31; MITF TRPM1 inh: -6

How did O=C1c2ccccc2C(=O)N1Nc1ccccc1 do in these assays?
LMP1 NFkB inh: -2; Shn3 3UTR inh: 2; Peg3 prom inh: 3; CF NFkB inh: -3; KKLEB tox: 3; MITF TRPM1 inh: 1

How did CC(=O)OCC(=O)C1(O)CCC2C3CC(C)C4=CC(=O)C=CC4(C)C3(F)C(O)CC21C (centres undefined) do in these assays?
LMP1 NFkB inh: 17; Shn3 3UTR inh: -4; Peg3 prom inh: 8; CF NFkB inh: 80*; KKLEB tox: 19; MITF TRPM1 inh: -6

Results for Cn1cc(S(=O)(=O)N2CCc3ccccc32)cc1C(=O)NC(C)(C)C ?
LMP1 NFkB inh: 13; Shn3 3UTR inh: 89*; Peg3 prom inh: 2; CF NFkB inh: -10; KKLEB tox: 0; MITF TRPM1 inh: 29

How did C#CC(=O)N(c1cccc(OC)c1)C(C(=O)NC1CCCC1)c1cccs1 (centres undefined) do in these assays?
LMP1 NFkB inh: 96*; Shn3 3UTR inh: 100*; Peg3 prom inh: 106*; CF NFkB inh: 94*; KKLEB tox: -97*; MITF TRPM1 inh: 107*

Results for CC(C)N1CCOC1c1ccccc1 (centres undefined) ?
LMP1 NFkB inh: -2; Shn3 3UTR inh: 0; Peg3 prom inh: -35; CF NFkB inh: -11; KKLEB tox: -9; MITF TRPM1 inh: 17

How did CCCNC(=O)C1(C)CCCN(C/C=C/c2ccccc2)C1 (centres undefined) do in these assays?
Shn3 3UTR inh: -40; Peg3 prom inh: 0; CF NFkB inh: -20; KKLEB tox: 4

Results for CC(C)C[C@H]1CNC(=S)N1CC1CCCN1C[C@H](Cc1ccccc1)N1C[C@H](Cc2ccc(O)cc2)N(CC2CCCCC2)C1=S (some centres undefined) ?
LMP1 NFkB inh: 1; Shn3 3UTR inh: 26; Peg3 prom inh: 59*; CF NFkB inh: 33; KKLEB tox: -12; MITF TRPM1 inh: 26

How did COc1ccc(Nc2oc(COc3ccc(Cl)cc3)nc2C#N)cc1 do in these assays?
LMP1 NFkB inh: 46*; Shn3 3UTR inh: 19; Peg3 prom inh: 47; CF NFkB inh: -3; KKLEB tox: -9; MITF TRPM1 inh: 27

What do the screens show for `O=C1Nc2cc(C(=O)NCCCN3CCCC3)ccc2S/C1=C/c1cccc(Cl)c1`?
LMP1 NFkB inh: -38; Shn3 3UTR inh: 3; Peg3 prom inh: 99*; CF NFkB inh: 22; KKLEB tox: 0

How did Cc1ccc(-c2c3c(nc4sc(C(N)=O)c(N)c24)CCCC3)o1 do in these assays?
LMP1 NFkB inh: -12; Shn3 3UTR inh: 10; Peg3 prom inh: 0; CF NFkB inh: 45; KKLEB tox: -8; MITF TRPM1 inh: -16

What do the screens show for `O=C(O)CCN1C(=O)C(=C2CCCCCC2)SC1=S`?
LMP1 NFkB inh: -3; Shn3 3UTR inh: -8; Peg3 prom inh: -6; CF NFkB inh: 0; KKLEB tox: 11; MITF TRPM1 inh: 2

What do the screens show for `Cc1cccc(Oc2nc3ccccn3c(=O)c2/C=C(\C#N)C(=O)NC2CCS(=O)(=O)C2)c1` (centres undefined)?
LMP1 NFkB inh: -6; Shn3 3UTR inh: 6; Peg3 prom inh: 11; CF NFkB inh: 16; KKLEB tox: -5; MITF TRPM1 inh: 8

What do the screens show for `O=c1c(Cl)c(Cl)cnn1-c1ccccc1`?
LMP1 NFkB inh: 0; Shn3 3UTR inh: 2; Peg3 prom inh: 115*; CF NFkB inh: 97*; KKLEB tox: -81*; MITF TRPM1 inh: 88*
